Measurements from PMC4336329 (PLoS ONE, 2015).
In all, about 310,000 compounds went through this assay and about 14,000 (4.5%) showed an effect of 50% or more. The effect is printed as a negative number. The list comes from a sample in which strong results are over-represented; it also holds similar structures and randomly drawn compounds.

What follows are compounds tested against human ether-à-go-go-related gene (hERG) potassium channel (human, UniProt Q12809) (assay: primary screen, population patch clamp on CHO cells stably expressing hERG; higher = less effect of the substance).
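Further: peak tail current of the secondary pulse compared with the same well before compound.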

Chain of human ether-à-go-go-related gene (hERG) potassium channel (Q12809 whole entry, looked up): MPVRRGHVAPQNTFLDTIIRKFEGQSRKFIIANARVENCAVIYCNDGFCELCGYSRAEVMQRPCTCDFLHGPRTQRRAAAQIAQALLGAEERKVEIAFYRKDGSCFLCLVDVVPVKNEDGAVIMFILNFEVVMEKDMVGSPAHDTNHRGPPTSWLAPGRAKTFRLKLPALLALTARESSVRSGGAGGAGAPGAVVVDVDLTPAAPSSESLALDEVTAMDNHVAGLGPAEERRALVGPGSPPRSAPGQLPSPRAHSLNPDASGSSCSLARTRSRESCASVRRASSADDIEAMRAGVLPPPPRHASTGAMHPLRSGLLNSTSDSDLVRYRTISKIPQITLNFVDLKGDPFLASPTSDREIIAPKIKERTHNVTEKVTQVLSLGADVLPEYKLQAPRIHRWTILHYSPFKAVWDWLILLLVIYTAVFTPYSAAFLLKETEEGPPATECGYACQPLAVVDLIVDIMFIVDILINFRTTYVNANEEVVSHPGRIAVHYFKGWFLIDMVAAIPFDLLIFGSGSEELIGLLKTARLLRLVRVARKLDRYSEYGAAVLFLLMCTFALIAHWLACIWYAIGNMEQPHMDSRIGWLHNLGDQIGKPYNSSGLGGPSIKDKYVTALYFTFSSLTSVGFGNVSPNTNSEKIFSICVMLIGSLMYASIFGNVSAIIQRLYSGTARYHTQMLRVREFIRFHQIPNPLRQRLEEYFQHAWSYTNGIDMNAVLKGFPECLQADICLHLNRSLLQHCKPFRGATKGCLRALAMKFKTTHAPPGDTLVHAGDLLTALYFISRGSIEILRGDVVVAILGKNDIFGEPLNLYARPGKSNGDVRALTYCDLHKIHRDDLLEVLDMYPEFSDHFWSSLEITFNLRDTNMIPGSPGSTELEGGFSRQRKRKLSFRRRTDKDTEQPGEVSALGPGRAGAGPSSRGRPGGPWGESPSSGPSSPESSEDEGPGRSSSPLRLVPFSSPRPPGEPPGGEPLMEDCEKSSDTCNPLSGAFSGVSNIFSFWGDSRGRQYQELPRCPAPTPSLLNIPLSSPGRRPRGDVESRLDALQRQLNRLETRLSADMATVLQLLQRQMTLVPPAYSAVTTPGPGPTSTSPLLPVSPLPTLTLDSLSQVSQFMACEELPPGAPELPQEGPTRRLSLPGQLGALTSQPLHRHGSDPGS

Structure (SMILES)	hERG current change (%, negative = inhibition) at 10uM [%]
Oc1c(Br)cc(Br)cc1CN1CCN(Cc2ccccc2)CC1	-3.14
COc1ccc(NC2CCN(C3CC(=O)N(c4ccc(F)c(Cl)c4)C3=O)CC2)cc1 (centres unmarked)	-54.8
CC1(C)Cc2nc(N3CCOCC3)c(C#N)cc2CO1	7.25
Cc1ccc(CCCNC(=O)C2CCC(=O)N(Cc3cccc(F)c3)C2)cc1 (centres unmarked)	-53.4
CCOC(=O)c1cc2sc(C)cc2n1CC(=O)N1CCOCC1	7.06
COc1ccc(C(=O)N[C@H]2CCCCNC2=O)cc1OC1CCN(C(C)C)CC1	15.3
O=C(NCCCN1CCCCCC1)c1ccc2c(Cl)c3c(nc2c1)CCCC3	-53
OCCC1CN(Cc2ccc3cccc(F)c3n2)CCN1Cc1ccccc1 (centres unmarked)	-15.6
CN(C)S(=O)(=O)c1ccc(N/C=C(\[N+](=O)[O-])S(=O)(=O)c2ccccc2)cc1	15.2
S=c1[nH]c2ccccc2n1CCOc1ccccc1	8.28
COCCCNCC(O)COc1cccc2[nH]c(C)cc12 (centres unmarked)	10
COc1ccc(/C=C/C(=O)N/C(=C\c2ccco2)C(=O)NCCc2nc3ccccc3[nH]2)cc1	-72.7
CS(=O)(=O)Nc1ccccc1C(=O)NCc1ccco1	-2.03
O=C(Cn1nc(-c2ccc(F)cc2)ccc1=O)Nc1ccc2c(c1)OCCO2	-0.525
COc1cc(CC(=O)Nc2nc(C)cs2)cc(OC)c1OC	5.84
Cc1nn(CCC(=O)NNC(=S)NCC(C)C)c(C)c1Br	14
CCCCCCn1nc(C(=O)N(CC(C)C)c2c(N)n(CCCC)c(=O)[nH]c2=O)c2ccccc2c1=O	-51.9
CCOC(=O)c1cccc(NC(=O)/C=C/c2cccc([N+](=O)[O-])c2)c1	-15.4
CCc1ccccc1NC(=O)CN(C)S(=O)(=O)c1ccc(-c2ccc(=O)[nH]n2)s1	-74.8
N#Cc1ccccc1/C=N/Nc1nc(-c2ccccc2)c2cc(Cl)ccc2n1	-46.3
COc1ccc(C(=O)NCC(=O)OCC(=O)Nc2ncc(Cl)cc2Cl)cc1[N+](=O)[O-]	-37.3
O=C(c1ccc2ccccc2c1)N1CCN(Cc2ccccc2)CC1	-24.4
COc1ccc(NC(=O)C(=O)NCCN2CCN(C(=O)C(c3ccccc3)c3ccccc3)CC2)cc1	-20.8
Cc1cc(OCC(O)CNC(C)(C)C)ccc1Cl.Cl (centres unmarked)	-4.91
O=C(C1CCCCC1)N(Cc1ccccc1)c1ccccn1	1.25
COc1ccccc1NC(=O)N1CCN(c2cc(-c3ccccc3)nc3ncnn23)CC1	-68.3
CN(Cc1cnccn1)C(=O)CC1C(=O)NCCN1Cc1ccc(F)cc1Cl (centres unmarked)	20
Cc1cccc(N2CCN(S(=O)(=O)c3ccc4c(c3)CCC(=O)N4)CC2C)c1 (centres unmarked)	-8.91
Cc1cccc2cc(C#N)c(N3CCN(C)CC3)nc12	-46
